In all, about 340,000 compounds went through this assay and about 1,300 (0.38%) were called active.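 How the source made its calls: active means maximum activity change below -70%; inconclusive means maximum activity change between -70% and -50%; inactive means maximum activity change above -50%.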 The list comes from a sample in which actives are over-represented; it also holds similar structures and randomly drawn compounds.
These compounds were tested against Voltage-gated inwardly rectifying potassium channel KCNH2 (Homo sapiens) (UniProt Q12809) (assay: qHTS for Inhibitors of KCHN2 3.1: Wildtype qHTS). Conditions: U2OS, BacMam KCNH2, thallium flux FluxOr; at 1.84 µM; active compounds read low.
Voltage-gated inwardly rectifying potassium channel KCNH2 (Homo sapiens), sequence (Q12809 whole entry, looked up): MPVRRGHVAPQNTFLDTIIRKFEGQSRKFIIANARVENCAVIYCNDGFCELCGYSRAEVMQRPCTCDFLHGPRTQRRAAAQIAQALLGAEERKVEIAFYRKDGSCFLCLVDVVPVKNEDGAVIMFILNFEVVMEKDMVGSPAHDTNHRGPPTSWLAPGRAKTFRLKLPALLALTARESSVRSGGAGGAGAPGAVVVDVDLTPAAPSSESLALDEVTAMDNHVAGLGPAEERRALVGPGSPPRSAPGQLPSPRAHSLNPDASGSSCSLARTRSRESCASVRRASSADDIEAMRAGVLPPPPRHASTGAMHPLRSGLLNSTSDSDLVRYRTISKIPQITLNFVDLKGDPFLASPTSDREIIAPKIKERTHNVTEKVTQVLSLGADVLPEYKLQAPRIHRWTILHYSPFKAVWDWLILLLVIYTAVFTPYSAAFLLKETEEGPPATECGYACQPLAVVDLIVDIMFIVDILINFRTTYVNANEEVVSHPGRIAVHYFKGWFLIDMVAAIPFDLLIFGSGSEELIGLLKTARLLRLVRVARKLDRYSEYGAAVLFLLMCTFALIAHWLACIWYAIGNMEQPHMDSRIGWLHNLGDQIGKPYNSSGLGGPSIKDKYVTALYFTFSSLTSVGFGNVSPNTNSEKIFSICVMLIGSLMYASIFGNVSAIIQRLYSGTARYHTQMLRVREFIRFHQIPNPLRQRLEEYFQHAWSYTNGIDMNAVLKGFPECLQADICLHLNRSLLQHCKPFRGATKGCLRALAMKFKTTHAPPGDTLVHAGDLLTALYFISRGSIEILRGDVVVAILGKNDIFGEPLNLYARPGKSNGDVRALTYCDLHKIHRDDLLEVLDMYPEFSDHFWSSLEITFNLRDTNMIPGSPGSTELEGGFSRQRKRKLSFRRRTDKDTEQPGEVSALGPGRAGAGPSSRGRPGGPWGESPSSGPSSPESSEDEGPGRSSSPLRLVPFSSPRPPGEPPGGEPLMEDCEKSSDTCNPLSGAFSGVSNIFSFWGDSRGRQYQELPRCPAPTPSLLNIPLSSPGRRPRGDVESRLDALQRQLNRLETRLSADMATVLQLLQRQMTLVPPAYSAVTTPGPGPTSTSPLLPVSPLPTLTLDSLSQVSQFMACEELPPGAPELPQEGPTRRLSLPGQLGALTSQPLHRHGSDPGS
In short: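 U2OS cells were transduced with wild-type KCNH2 virus (2.03 x 10^8 / mL) for 4 h at room temperature, then cultured overnight at 37 C. Thallium flux was read with FluxOr dye. Rate constants were normalized to DMSO controls.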
In the case of Cc1ccccc1Nc1nc(N)nc(CN2CCN(c3ccccn3)CC2)n1, the activity change is reported as 15.1% (inactive). For CCOC(=O)c1ccc2c(c1)nc(C)n2CC, the activity change was 12.4% (inactive). With O=C(c1ccc(Cl)c([N+](=O)[O-])c1)N1CCN(c2ccccc2)CC1 the activity change was 9.59% (inactive). O=C(NCc1ccccc1)C1CNCC(C(=O)NCc2ccccc2)C1 (centres undefined) was tested, and the activity change was -19% (inactive). In the case of CC(C)CC(=O)NC(=S)NCc1ccccc1, the activity change is reported as -84.2% (active). For COc1ccc(SC[C@H](Cc2ccccc2)N2CCN(CCc3ccccc3)CCC2=O)cc1, the activity change was -108% (active). For COc1ccc(-n2nnnc2CNC(=O)c2ccc3ccccc3c2)cc1, the activity change was -0.166% (inactive). For CCOc1ccccc1NC(=S)N1CCN(c2cccc(C)c2C)CC1, the activity change was -2.86% (inactive). In the case of O=C(NCc1ccco1)c1sc2cccc(F)c2c1Cl, the activity change is reported as -25.2% (inactive). With CNC(=O)NC(=O)C(C)N1CCN(C/C=C/c2ccccc2)CC1 (centres undefined) the activity change was 16.2% (inactive). In the case of CCOC(=O)C1CCN(C(=O)c2ccc3c(=O)n4nc(Nc5ccccc5CC)sc4nc3c2)CC1, the activity change is reported as -22.8% (inactive). With COCCCNc1nc2c(-c3cccc(C)c3)nnn2c2ccc(Cl)cc12 the activity change was -86% (active). With COC(=O)N(C)C[C@@H]1OCc2cnnn2CCCC(=O)N([C@@H](C)CO)C[C@@H]1C the activity change was 1.19% (inactive). For COc1ccc(S(=O)(=O)N2CCN(CC(=O)N3CCNC3=O)CC2)cc1OC, the activity change was -3.77% (inactive). For COc1cccc(OC)c1C(=O)Nc1c(C(=O)N2CCN(c3ccccn3)CC2)oc2ccccc12, the activity change was 3.21% (inactive). In the case of COc1ccc(-c2ccc(CN3C(C(C)C)C(=O)N(Cc4cn(CC5CCCCC5)nn4)CCS3(=O)=O)cc2)cn1 (centres undefined), the activity change is reported as 6.66% (inactive). With CC(OC(=O)c1cccnc1Cl)C(=O)NC1CCCCC1 (centres undefined) the activity change was 10.4% (inactive). For COc1ccc2c(Cl)c(C(=O)NCc3ccco3)sc2c1, the activity change was -70.1% (active). With C=CCn1nc(C(=O)OCC)cc1-c1sc(NC(=O)c2ccccc2)nc1C the activity change was 41.9% (inactive). CC(=O)Nc1ccc(SCC(=O)NC(=O)c2ccc(Cl)cc2)cc1 was tested, and the activity change was 1.87% (inactive). For Cc1cc(=O)c2ccc(NC(=O)c3ccccc3)cc2[nH]1, the activity change was 13.6% (inactive). For C/C(COc1ccccc1)=N\NC(=O)c1nnn(-c2nonc2N)c1-c1ccc(C)cc1, the activity change was 4.6% (inactive). With Cc1ccc(S(=O)(=O)N2C[C@H]3C(=O)C[C@@H](c4cccc5ccccc45)N(S(=O)(=O)c4ccc(C)cc4)[C@H]3C[C@H]2c2ccc(Cl)cc2)cc1 the activity change was 5.59% (inactive). In the case of O=C(c1ccc(CS(=O)Cc2ccccc2Cl)o1)N1CCN(c2ccccc2)CC1 (centres undefined), the activity change is reported as 7.11% (inactive). In the case of CC(Sc1nnc(CNC(=O)c2ccccc2F)n1C)C(=O)Nc1nccs1 (centres undefined), the activity change is reported as -161% (active). With Cc1ccc([C@H]2C[C@H](O)[C@@H](n3cc(COC(=O)c4ccccc4)nn3)CN2C(=O)C2CCCCC2)cc1 the activity change was -0.947% (inactive). For Cc1csc(=O)n1CCC(=O)OCC(=O)Nc1ccc(N2CCOCC2)cc1, the activity change was -7.46% (inactive). COCCCNc1nc2c(-c3cccc(C(F)(F)F)c3)nnn2c2ccccc12 was tested, and the activity change was -4.14% (inactive). In the case of Cc1ccc(S(=O)(=O)/N=C2\C=C(NS(=O)(=O)c3ccc(C)cc3)C(=O)c3ccccc32)cc1, the activity change is reported as 1.35% (inactive). With CCOc1ccc(C2c3[nH]c4ccccc4c3CCN2Cc2cccn2-c2ncccn2)cc1 (centres undefined) the activity change was -74.4% (active). O=C(COc1ccc(Br)cc1)OCC(=O)c1ccc[nH]1 was tested, and the activity change was -10.8% (inactive). In the case of C[C@@H]1CN([C@H](C)CO)C(=O)CCCn2cc(nn2)CO[C@H]1CN(C)S(=O)(=O)c1ccc(Oc2ccccc2)nc1, the activity change is reported as 10.5% (inactive). For CCCOc1cccc(C(=O)NCCCNC(=O)c2cccnc2)c1, the activity change was -0.846% (inactive). O=C(c1ccccc1)c1cc(-c2ccccn2)c(N2CCOCC2)s1 was tested, and the activity change was -186% (active). c1ccc2c(c1)nnn2-c1ccncc1 was tested, and the activity change was -10.2% (inactive). With O=C(CCCN1CCc2[nH]c3ccc(F)cc3c2C1)c1ccc(F)cc1 the activity change was -94.7% (active). For C[C@@H]1CN([C@H](C)CO)C(=O)CCCn2cc(nn2)CO[C@H]1CN(C)S(C)(=O)=O, the activity change was -23.5% (inactive). In the case of O=C(CN1CCCCC1)Nc1ccccc1C(=O)NC1CC1, the activity change is reported as 4.09% (inactive). With O=C(Nc1cccn(Cc2ccccc2Cl)c1=O)NC1CCCCC1 the activity change was -11.4% (inactive). In the case of COc1ccccc1NC(=O)CCN1CCN(c2ccc(Cl)cc2)CC1, the activity change is reported as 0.203% (inactive). In the case of CC(CN1CCC(n2nccc2NC(=O)C2CCCC2)CC1)c1ccccc1 (centres undefined), the activity change is reported as 15.8% (inactive). In the case of O=C(NCc1nnnn1-c1ccc(Cl)cc1)c1ccc([N+](=O)[O-])o1, the activity change is reported as 7.93% (inactive). With COc1cccc(CC2(CO)CCCN(Cc3ccc(OC(F)F)cc3)C2)c1 (centres undefined) the activity change was -73.9% (active). In the case of Cc1cccc(C(=O)NC2CCN(CC(=O)Nc3cccc(Cl)c3)CC2)c1, the activity change is reported as 47.4% (inactive). For COc1ccc(NC(=O)CN(C)C(=O)c2cc(C)oc2C)cc1, the activity change was -15.3% (inactive). Cc1ccc(NC(=O)c2ccco2)cc1 was tested, and the activity change was -2.95% (inactive). With COc1cc2[nH]c(=O)n(Cc3ccc(C(=O)NC4CCN(Cc5ccccc5)CC4)cc3)c(=O)c2cc1OC the activity change was -9.69% (inactive). For Cc1nc2ccccc2n1CC(O)c1ccccc1 (centres undefined), the activity change was -1.47% (inactive). C=CCNC(=S)N1CCc2[nH]c3ccccc3c2C1 was tested, and the activity change was 1.48% (inactive). With Cc1cc(C)c(S(=O)(=O)NCCCN2CCOCC2)cc1Br the activity change was 12.5% (inactive). With O=C(OCc1ccccc1)N1CCC2CC1c1cc(N3CCN(S(=O)(=O)c4cc(Cl)cc(Cl)c4)CC3)ccc12 (centres undefined) the activity change was 3.43% (inactive). In the case of O=c1[nH]nc(Cc2ccccn2)c2ccccc12, the activity change is reported as -160% (active). For CCn1c(C)nc2c1C(=O)c1ccccc1C2=O, the activity change was -229% (active). With COc1ccc2oc(C(=O)NCc3ccco3)c(C)c2c1 the activity change was 26.9% (inactive).

Reference: PubChem BioAssay AID720551 (National Center for Advancing Translational Sciences (NCATS), 2013)
On the % scale 0 is the no-effect control and ±100 the full control effect.
